Only some compounds are listed: those with a hit (about 2.2% of all), similar ones and a draw of the others.
Ba/F3 V617F tox = reduce viability of Ba/F3 cells dependent on JAK2V617F. Ba/F3 EpoR-JAK2V617F viability, ATP luminescence. inhibition, % at 5.6 µM. actives 1.1% (n = 220,000). AID 1446;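 active = inhibition above the campaign mean plus 3 SD over all tested compounds, cut at about 24% in these data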;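 also: cytokine-independent growth of Ba/F3 cells driven by EpoR plus mutant JAK2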
APP 5UTR inh = APP translation inhibition | actives 0.82% (n = 190,000) | SH-SY5Y APP 5'UTR-luciferase reporter, luminescence | inhibition, % at 2 µM;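 active = inhibition above a set limit, derived from the sample mean plus 3 SD, cut at about 45% in these data; inconclusive = one replicate passes the limit while the other fails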
aSyn 5UTR inh = 5' untranslated region of α-synuclein, MLPCN primary screen. inhibition, % (tested at 7.5 µM). actives 0.82% (n = 300,000). AID 1813. alpha-synuclein 5'UTR reporter, inhibitor activity; in the data active = inhibition above about 60%; inconclusive = no clear call, values can overlap the other calls;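 also: H4 neuroglioblastoma cells stably carrying SNCA 5'UTR luciferase fusion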
KLF5 inhibitor = suppresses KLF5 promoter-driven expression; DLD-1 KLF5 promoter-luciferase reporter, luminescence; actives 0.23% (n = 290,000); inhibition, % at 5 µM;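 active = inhibition above a per-plate limit of that plate's mean compound inhibition plus 3 SD, cut at about 60% in these data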;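 also: higher means less KLF5 promoter-driven luciferase light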
IEC-6 tox = counter-screen for KLF5 inhibitors: cytotoxicity in IEC-6 cells; IEC-6 cytotoxicity, luminescence viability; inhibition, % at 5 µM; actives 0.78% (n = 290,000); AID 1825; in the data active = inhibition above about 22%
BaF3 parental = counter-screen for JAK2V617F inhibitors: parental Ba/F3 viability inhibitors. CellTiter-Glo ATP luminescence. inhibition, % at 5.6 µM. actives 1.1% (n = 220,000);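 active = inhibition above a per-campaign cutoff, the mean inhibition of all tested compounds plus 3 SD, cut at about 27% in these data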
Numbers stand for hits; . = inactive; ? = inconclusive; / = no result shown.

SMILES | Ba/F3 V617F tox | APP 5UTR inh | aSyn 5UTR inh | KLF5 inhibitor | IEC-6 tox | BaF3 parental
CC1Sc2n(c3ccccc3[n+]2C)N=C1c1ccccc1 (stereo not given) | 98.9 | . | . | . | . | 74.5
COc1ccc(N/N=C(\C=N\O)C(=O)c2ccc(OC)cc2)cc1 | . | 88 | . | . | . | .
Cc1nc2ccccc2c2oc(C(=O)NCCCN3CCCC(C)C3)cc12 (stereo not given) | / | / | . | . | . | /
NNC(=O)C1CCCN1S(=O)(=O)c1ccc(Cl)cc1 (stereo not given) | . | . | . | . | . | 58
[2H]C(CCOS(N)(=O)=O)c1ccc(C(C)(C)C)cc1 (stereo not given) | / | / | 80 | . | . | /
O=C(Nc1ccc(-c2nc3ccccc3[nH]2)cc1)c1c(F)c(F)c(F)c(F)c1F | . | . | . | . | . | .
Cc1cccc(CN2C(=O)/C(=C\c3ccc(C(=O)NCCCN4CCN(C)CC4)cc3)Oc3ccccc32)c1 | / | / | 94.6 | . | . | /
NC1=NC(=O)C(Cc2ccc(Br)cc2)S1 (stereo not given) | / | / | . | . | . | /
N/C(=N\O)c1cn(Cc2ccccc2Cl)c2ccccc12 | / | / | . | . | . | /
O=C(Cc1cccs1)N/N=C/c1ccccc1 | . | / | . | . | . | .
Cc1ccc(-n2nc3c(N4CCC(C(=O)NCCc5cccs5)CC4)nnc(C)c3c2C)cc1 | / | / | 90 | . | . | /
Cc1ccc(C)c(N2CCN(C(=O)c3ccc(CS(=O)(=O)c4ccccc4C)o3)CC2)c1 | . | . | . | . | . | .
O=c1[nH]c2ccccc2n1C1CCCCC1 | . | 64 | . | . | . | .
CCc1ccc(S(=O)(=O)/N=C2/C=C(Sc3ncn[nH]3)C(=O)c3ccccc32)cc1 | 71 | 75 | / | . | . | 34
CN(C[C@H](Cc1ccccc1)N(C[C@@H](CC1CCCCC1)N(CCc1ccccc1)N=O)N=O)N=O | . | . | . | . | . | .
CN(C)CC(C(=O)c1ccccc1)c1ccccc1 (stereo not given) | . | 94 | . | . | . | .
CCOCC(=O)Nc1cccc(C(=O)OCC)c1 | . | . | . | . | . | 98
COc1ccccc1C(=O)N/C(=N/c1nc(C)cc(C)n1)Nc1ccccc1 | . | / | . | . | . | .
CCc1ccc(-c2cc3c(=O)n(CC(=O)N4CCCCCC4)nc(C)n3n2)cc1 | / | / | . | . | . | /
COc1ccc(CCNC(=O)COc2ccc(S(=O)(=O)N3CCOCC3)cc2C)cc1 | / | / | . | . | . | /
CCNc1nc(C)c2cc(Br)c(=O)n(CC)c2n1 | . | . | 76 | . | . | .
Cc1cn(-c2cc(C(=O)Nc3ccc(C)c(NC(=O)C(=O)c4c[nH]c5ccccc45)c3)cc(C(F)(F)F)c2)cn1 | / | / | 66 | / | / | /
CCc1ccc(CCC(=O)Nc2ncc(Cc3ccccc3Cl)s2)o1 | . | 71 | . | . | . | .
O=C(CCCN1C(=O)/C(=C/c2ccc3c(c2)OCO3)SC1=S)Nc1ccc(C(=O)O)cc1 | / | / | 102 | . | . | /
Cc1cc(Cl)c2oc(C(=O)N3CCN(c4ccncc4)CC3)c(C)c2c1 | / | / | 90.3 | . | . | /
SMILES | Ba/F3 V617F tox | APP 5UTR inh | aSyn 5UTR inh | KLF5 inhibitor | IEC-6 tox | BaF3 parental
CN(C)S(=O)(=O)N(CC(=O)Nc1ccc2ccccc2c1)c1ccccc1 | . | . | . | . | . | .
O=C(OCc1nc2ccc(Cl)cc2n1CCO)c1ccc(O)cc1 | . | . | . | . | . | .
Cn1c(=O)c(-c2cc(Br)ccc2N)nc2ccccc21 | 40.1 | . | . | . | . | 46.0
CC(C)Nc1ccc(Nc2ccnc3cc4ccccc4cc23)cc1 | . | / | 99 | . | . | .
Cc1ccc(N2C(=O)C3C4C=CC(CC4)C3C2=O)cc1[N+](=O)[O-] (stereo not given) | / | / | . | . | . | /
Cn1c(=O)c2c(nc(NCCNC(=O)c3ccco3)n2Cc2ccc(Cl)cc2Cl)n(C)c1=O | . | . | . | . | . | .
COc1cccc(/C=N/Nc2ncnc3c2ncn3Cc2ccccc2)c1O | 71 | 88 | 102 | . | . | 59
CC(C)c1ccc(C(C)NCCS(=O)(=O)c2ccc(Cl)cc2)cc1 (stereo not given) | / | / | . | . | . | /
COC(=O)c1cnc(Oc2ccc(NC(=O)NC(=O)c3c(OC)cccc3OC)cc2)cc1C(F)(F)F | . | / | 74 | . | . | .
c1ccc(-c2c[n+]3c(n2-c2ccccc2)CCC3)cc1 | 71 | / | . | . | . | 65
CC(=O)Nc1ccc(S(=O)(=O)N2CCN(S(=O)(=O)c3ccc(F)c(F)c3F)CC2)cc1 | / | / | . | . | . | /
O=C(Nc1nc2ccc(F)cc2s1)C1=COCCO1 | / | / | . | / | / | /
CC(C)Cc1ccc(C(C)C(=O)Nc2ccccc2O)cc1 (stereo not given) | . | / | . | . | . | 37.8
CCN(CC(=O)Nc1ccccc1C(F)(F)F)C(=O)c1cc(S(=O)(=O)N2CCCCCC2)ccc1OC | / | / | . | / | / | /
CCCCc1ccc(NC(=O)CSc2nc(=O)n(CCN(CC)CC)c3c2CCC3)cc1 | / | / | . | / | / | /
O=C(c1ccc(Cl)cc1)N1CCCCC(Sc2nnc(-c3ccc4c(c3)OCO4)o2)C1=O (stereo not given) | . | . | 92.0 | . | . | .
Cc1ccc(Cl)cc1N1CCN(C(CC(C)C)c2nnnn2CC2CCCO2)CC1 (stereo not given) | . | . | . | . | . | .
CSc1ccc(S(=O)(=O)N2CCC(C(=O)N3CCc4ccccc4C3)CC2)cc1 | / | / | . | . | . | /
CCCOc1ccc(N/C=C/C(=O)c2cc(OC)c(OC)c(OC)c2)cc1 | / | / | . | . | . | /
O=C(CCN1C(=O)C2CCCCC2C1=O)N1CCN(S(=O)(=O)c2ccccc2)CC1 (stereo not given) | / | / | . | / | / | /
COc1ccc(OCc2n(CC(=O)OC3CC(C)CCC3C(C)C)c3ccccc3[n+]2C)cc1 (stereo not given) | 98.5 | / | . | . | . | 100.3
O=S(=O)(NCc1ccncc1)c1ccc(S(=O)(=O)NCC2CCCO2)cc1 (stereo not given) | 25 | . | . | . | . | 28
CC(=O)NC12CC3CC(C1)CC(C(=O)Nc1nc4c(C)cccc4s1)(C3)C2 | / | / | . | . | . | /
Cc1ccc(CNC(=O)Cn2nnc(C(=O)Nc3cccc(C)c3C)c2N)cc1 | / | / | . | . | . | /
CC(=O)O[C@H](CC(=O)O)C[N+](C)(C)C | / | / | . | / | / | /
CN(Cc1cnc2nc(N)nc(N)c2n1)c1ccc(C(=O)N[C@@H](CCC(=O)O)C(=O)O)cc1 | / | / | 78 | / | / | /
COc1c(Cl)cnn(-c2ccccc2)c1=O | . | . | . | . | . | .
c1ccc(CC2CCN(c3ncnc4sccc34)CC2)cc1 | 37 | . | . | . | . | 44
Cc1nn(C(=O)C(C)N2C(=O)c3ccccc3C2=O)c(C)c1Br (stereo not given) | . | . | . | . | . | 94
COc1cc(N)ccc1NC(=O)c1cc2ccccc2o1 | / | / | . | . | . | /

Screening data (PubChem)
